According to PubChem BioAssay (EPA / NIEHS):
Inconclusive results are not listed. Active and inactive are the calls of the source. Rule for the calls: active = hit-call score of the fitted dose curve at least 0.9, where 1 is the maximum; inconclusive = response in the unintended direction; inactive = score below 0.9.

molecular target: human Serotonin, 5-Hydroxytryptamine Receptor 7 (5HT7), HTR7 (gene 3363) (UniProt P34969); assay: NVS_GPCR_h5HT7: NovaScreen (NVS) G Protein-Coupled Receptor Assay for human Serotonin, 5-Hydroxytryptamine Receptor 7 (5HT7) (AID 2283255)
Procedure: NVS_GPCR_h5HT7 is a biochemical, single-readout assay that uses extracted gene-proteins from CHO in a cell-free assay. Measurements were taken 1 hour after chemical dosing in a 96-well plate.NVS_GPCR_h5HT7 is one of one assay component(s) measured or calculated from the NVS_GPCR_h5HT7 assay. It is designed to make measurements of radioligand binding, a form of binding reporter, as detected with scintillation counting signals by Filter-based radiodetection technology.Data from the assay component NVS_GPCR_h5HT7 was analyzed into 1 assay endpoint. This assay endpoint, NVS_GPCR_h5HT7, was analyzed in the positive analysis fitting direction relative to DMSO as the negative control and baseline of activity. Using a type of binding reporter, loss-of-signal activity can be used to understand changes in the binding as they relate to the gene HTR7. Furthermore, this assay endpoint can be referred to as a primary readout, because the performed assay has only produced 1 assay endpoint. To generalize the intended target to other relatable targets, this assay endpoint is annotated to the gpcr intended target family, where the subfamily is rhodopsin-like receptor.
Binding assays used specific radioligands (tritiated, iodinated) with non-radioactive competitive displacement ligands in agonist or antagonist protocols (as indicated) and various reference compounds and inhibitors to titrate specific binding to receptors and transporters. Most enzyme assays (CYPs, kinases, phosphatases, proteases, HDACs) used recombinant protein and specific substrates (fluorescence mostly, some colorimetric and radioactive) and inhibitors, followed by a biochemical separation of substrate and product. All assays for the biochemical HTS were initially run in duplicate at a single concentration (10 uM for CYP450 assays and 25 uM for all others). […] Each assay was run with positive and negative controls, and concurrent controls on every plate. The follow-up (secondary) screen tested active chemical-pairs in concentration series, as well as a few additional assays not tested in the primary screen, some selected negative inactives, and several cases re-run in the concentration series for confirmatory purposes.

Sequence of human Serotonin, 5-Hydroxytryptamine Receptor 7 (5HT7), HTR7 (gene 3363) (P34969 whole entry, looked up): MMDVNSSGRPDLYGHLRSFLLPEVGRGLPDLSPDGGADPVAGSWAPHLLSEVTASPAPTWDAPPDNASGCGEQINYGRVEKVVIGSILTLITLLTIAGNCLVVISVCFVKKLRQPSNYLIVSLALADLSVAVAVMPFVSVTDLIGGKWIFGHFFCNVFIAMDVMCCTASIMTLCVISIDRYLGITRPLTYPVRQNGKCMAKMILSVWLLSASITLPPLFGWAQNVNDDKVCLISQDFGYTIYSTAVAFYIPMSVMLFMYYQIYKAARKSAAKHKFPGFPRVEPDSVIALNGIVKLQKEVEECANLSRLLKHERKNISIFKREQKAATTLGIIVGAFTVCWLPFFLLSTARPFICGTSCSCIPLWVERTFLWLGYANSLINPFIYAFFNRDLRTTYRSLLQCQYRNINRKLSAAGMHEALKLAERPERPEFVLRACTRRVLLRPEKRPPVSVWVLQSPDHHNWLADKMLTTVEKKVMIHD

Row | Compound | AC50 | outcome
1 | NC(=O)N(O)[C@@H]1C=C[C@H](Oc2cccc(Oc3ccc(F)cc3)c2)C1 | 12.8 µM (active) | 
2 | NC(=O)N1C(=O)C(C(=O)c2cc(Cl)cs2)c2cc(F)c(Cl)cc21 (stereo not given) |  | inactive
3 | CN1CCN(c2ccccc2/C=C2\SCCN(c3ccc(Cl)c(Cl)c3)C2=O)CC1 | 0.0142 µM (active) | 
4 | Cc1oc(-c2ccccc2)nc1CCOc1ccc(C[C@H](Nc2ccccc2C(=O)c2ccccc2)C(=O)O)cc1 |  | inactive
5 | CCC(=C(c1ccc(O)cc1)c1ccc(OCCN(C)C)cc1)c1ccccc1 | 5.49 µM (active) | 
6 | O=[N+]([O-])c1ccc(O)cc1 |  | inactive
7 | CC[C@H](c1ccc(O)cc1)[C@@H](CC)c1ccc(O)cc1 |  | inactive
8 | O=C(O)Cc1cc(I)c(Oc2cc(I)c(O)c(I)c2)c(I)c1 | 5.26 µM (active) | 
9 | CC(=O)NC1(c2cccc(F)c2)CCN(CC[C@@]2(c3ccc(Cl)c(Cl)c3)CN(c3ccccc3)C(=O)CO2)CC1 | 20.8 µM (active) | 
10 | CCCOc1sc(C(=O)N2CCC(c3cc(CN)ccc3F)CC2)c(C)c1Br | 5.09 µM (active) | 
11 | CC#C[C@]1(O)CC[C@H]2[C@@H]3CCC4=CC(=O)CCC4=C3[C@@H](c3ccc(N(C)C)cc3)C[C@@]21C | 23.7 µM (active) | 
12 | CCN(CC)CCNc1ccc(CNC=O)c2sc3ccc(OC)cc3c(=O)c12 |  | inactive
13 | CCCCCCCCCCCCc1ccccc1S(=O)(=O)O | 7.69 µM (active) | 
14 | O=C(OCCOCCOC(=O)c1ccccc1)c1ccccc1 | 8.96 µM (active) | 
15 | Oc1cccc(O)c1 |  | inactive
